Compounds with a hit are over-represented: about 5.2% of the library has one in this group of screens.
Sfp PPTase inh – qHTS Assay for Inhibitors of Bacillus subtilis Sfp phosphopantetheinyl transferase (PPTase); AID 1490, 2009; actives 3.5% (n = 310,000); Potency, µM, without a hit: largest response in the series, negative = inhibition, actives largely listed as inhibitors; 4'-phosphopantetheinyl transferase ffp (Bacillus subtilis), Q9F4F7; Biochemical Sfp PPTase activity, qHTS;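 note: the enzyme is Sfp with the accession as filed and its product quenches rhodamine fluorescence; potency is the fitted concentration of half-maximal effect; 0% = enzyme reaction without inhibitor and -100% = no enzyme wells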
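Fluorescence-quenching assay with 15 nM Sfp, 5 uM rhodamine-CoA and 12.5 uM BHQ-2-labelled ybbR peptide in pH 7.6 Hepes/MgCl2 buffer. Enzyme was pre-incubated with compound for 15 min at room temperature. Rate was taken from the 30-min fluorescence change (525/598 nm).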
FBPA coupling cs – qHTS Assay for Inhibitors of Fructose-1,6-bisphosphate Aldolase from Giardia Lamblia: Coupling assay counterscreen | coupling enzyme system counterscreen, AmpLite Red fluorescence | AID 2472, 2010 | actives 0.67% (n = 290,000) | activity change, negative = inhibition, % at 58.2 µM, hits read low; in the data active = activity change below about -30%
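First, compound is pin-transferred into glyceraldehyde-3-phosphate coupling-enzyme reagent at 57.5 uM final and held 10 min at RT. Next, substrate, coupling system and AmpLite Red are added. After 20 min RT, fluorescence (525/598 nm) is read.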
Tau fibril FP – qHTS for Inhibitors of Tau Fibril Formation, Fluorescence Polarization; Microtubule-associated protein tau (Homo sapiens), P10636; K18 P301L tau heparin fibrillization, Alexa594 FP, 6 h; Potency, µM (top dose mostly 57.7 µM), inactives show top-dose activity, negative = inhibition, usual class: inhibitors; actives 0.39% (n = 280,000); note: potency is the fitted concentration of half-maximal effect; nearly all actives have a fitted effect of over 55% in size
Target sequence (P10636 561-689 P618L limits assumed): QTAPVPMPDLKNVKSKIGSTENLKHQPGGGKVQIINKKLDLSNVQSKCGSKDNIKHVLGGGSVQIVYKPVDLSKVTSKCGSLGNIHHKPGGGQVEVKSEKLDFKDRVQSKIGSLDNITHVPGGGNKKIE
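Heparin (20 uM) drove fibril formation of recombinant tau K18 P301L, 15 uM unlabeled with 0.24 uM Alexa 594 label, for 6 hr at 37 C in 100 mM sodium acetate pH 7. Fluorescence polarization (555/632 nm) read 1 hr after 30 uM ThT.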
Tau fibril ThT – qHTS for Inhibitors of Tau Fibril Formation, Thioflavin T Binding | recombinant tau K18 P301L, heparin-induced fibrillization, ThT fluorescence | actives 2.1% (n = 270,000) | Potency, µM (titrated, usually from 57.4 µM), inactives show top-dose activity, negative = inhibition, actives largely listed as inhibitors | Microtubule-associated protein tau (Homo sapiens), P10636; note: potency is the fitted concentration of half-maximal effect; nearly all actives have a fitted effect of over 55% in size
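Heparin-induced fibrillization of the P301L-mutant K18 repeat-domain fragment of human tau was followed by ThT binding in quantitative high-throughput format.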
Tau fluor counter – Counterscreen qHTS for Inhibitors of Tau Fibril Formation, Fluorescence Polarization | tau K18 P301L (four-repeat tau fragment) Alexa594 fluorescence, heparin fibrillization | Potency, µM (highest dose often 57.7 µM), inactives show top-dose activity change, negative = decrease | actives 0.93% (n = 280,000); note: potency is the fitted concentration of half-maximal effect; nearly all actives have a fitted effect of over 55% in size
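Human K18 P301L tau (15 uM unlabeled plus 0.24 uM Alexa 594-labeled, final) in 100 mM sodium acetate pH 7 was mixed with compound and 20 uM heparin and incubated 6 hr at 37 C.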
* hit, by the source's call; u = inconclusive; x = not tested or not shown; ! = repeats disagree; [ ] = remark or other dose. Unless noted, calls come from the whole dose curve; as a rule, active = well fitted curve in the direction sought with a large enough effect; inconclusive = small, poorly fitted or top-dose-only effect, or another doubt; inactive = no such curve, though single readings can be large; an effect the other way counts as inactive or inconclusive. Unless noted, % is set by controls: 0 for no effect and ±100 for the full control effect.

SMILES	Sfp PPTase inh	FBPA coupling cs	Tau fibril FP	Tau fibril ThT	Tau fluor counter
COc1cccc(Cn2c(SCC(=O)N3CCN(c4ccc(F)cc4)CC3)nc3ccccc32)c1	x	x	0%	-13%	-4%
CCOC(=O)c1sc(=S)n(-c2ccc3c(c2)OCO3)c1N	28µM*	-1	10%	-15%	-15%
O=C(NCc1ccccc1)c1ccc2nc(-c3ccco3)c(-c3ccco3)nc2c1	7.1µM*	-19	u	14µM*	u
O=C1CCC(=O)N1CCC(c1ccc(F)cc1)c1ccco1 (stereo not given)	-3%	1	-9%	-16%	-6%
Cc1cc(-c2n[nH]c(=S)n2/N=C/C(Cl)=C/c2ccccc2)n[nH]1	50µM*	1	-6%	u	-21%
CC1=C(C(=O)c2ccccc2)C(c2ccc(O)cc2)NC(=S)N1 (stereo not given)	-9%	5	-2%	-3%	-1%
N#CC1=C(N)SC2(CCCCC2)SC1c1ccccc1 (stereo not given)	10µM*	0	-18%	u	-15%
CCOc1ccc(N2C(=O)CC(Sc3ccccc3C(=O)O)C2=O)c([N+](=O)[O-])c1 (stereo not given)	13µM*	6	-3%	u	-26%
CCc1nnc(N/N=C/c2ccccc2Cl)n1N	-24%	-15	-15%	u	-18%
CCN(CC)CCNc1nc(-c2ccco2)c2c(c1C#N)CC(C)(C)OC2	5%	1	9%	-4%	2%
CCOC(=O)C1=C(C)N=c2s/c(=C/c3ccc(OCC(=O)O)cc3)c(=O)n2C1c1ccc(F)cc1 (stereo not given)	79µM*	8	x	x	x
CCN1/C(=C/c2ccc3cc(C)ccc3[n+]2CC)Sc2cc(C)c(C)cc21	25µM*	1	u	7.1µM*	u
CC(=O)Nc1nc(C)c(C(C)=O)s1	-14%	1	-12%	-1%	-4%
COc1ccccc1/C=C/C=N/NC(=O)c1ccccn1	-15%	0	2%	u	-4%
Cc1ccc(S(=O)(=O)Nc2cc(C(C(=O)OC(C)C)C(=O)C(F)(F)F)c(O)c3ccccc23)c(C)c1 (stereo not given)	56µM*	-7	14%	u	u
COCCCNCCOc1ccccc1-c1ccccc1	-11%	-1	2%	1%	9%
O=C(O)CCc1ccc(-c2ccc(Br)cc2)n1Cc1ccco1	-1%	12	-8%	u	-9%
Cc1ccc(N2CC(NC(=O)C3CC3)CC2=O)cc1C (stereo not given)	x	x	1%	-5%	3%
COc1ccc(Nc2nc(C)cc(C)c2C(N)=O)c(OC)c1	40µM*	-40*	u	u	-19%
CCCCn1c2ccccc2c2nnc(SCC(=O)Nc3ccc(NC(C)=O)cc3)nc21	x	x	u	-4%	-14%
CCOC(=O)c1sc(NC(=O)c2cc(-c3ccccc3)nc3ccccc23)c(C#N)c1C	40µM*	9	-1%	u	u
O=C(O)c1ccccc1CSc1nnc2c(n1)[nH]c1ccccc12	56µM*	16	0%	-11%	-4%
Cc1cc(C)cc(N2CC(c3nc(-c4ccccc4C)no3)CC2=O)c1 (stereo not given)	x	x	5%	-15%	-10%
N#CCCCSc1nnnn1-c1cc(C(F)(F)F)cc(C(F)(F)F)c1	-2%	2	-2%	5%	-10%
CCCOC(=S)NC(=O)c1sc2ccccc2c1Cl	28µM*	3	3%	u	-17%
SMILES	Sfp PPTase inh	FBPA coupling cs	Tau fibril FP	Tau fibril ThT	Tau fluor counter
CCC(C)NC(=O)c1ccc(Cn2c(=O)c3cccn3c3cccnc32)cc1 (stereo not given)	x	x	-5%	5%	-3%
O=[N+]([O-])c1cccc(C(=S)N2CCCC2)c1	15%	3	-1%	-2%	-4%
CCCNC(=S)Nc1ccc2nc(-c3ccccn3)c(-c3ccccn3)nc2c1	18µM*	-54*	0%	-2%	-8%
COC(=O)c1cnc(SCc2ccc(Cl)cc2)n1C	13%	-2	8%	-9%	-6%
Cc1ccc(-c2cc(-c3ccc(F)cc3)nc(N)c2C#N)o1	8.9µM*	-14	-10%	u	-20%
CC(C)CC(=O)Nc1cccc(-c2nc3ccccc3[nH]2)c1	15%	-2	-19%	-5%	-17%
COc1ccc(OCC(=O)NC(=S)NNC(=O)COc2ccc(Br)cc2Cl)cc1	22µM*	11	-3%	u	-4%
COc1ccc2c3c(c(=O)oc2c1)C1O[C@](c2ccsc2)(Cc2cc(C#N)ccc21)O3	-10%	1	x	x	x
c1ccc2sc(Nc3nc4cc5c(cc4s3)OCO5)nc2c1	u	-1	3%	1%	0%
CCn1c(=O)c(NC(=O)c2ccccc2)c2n(c1=S)CCCCC2	8%	-35*	-13%	-5%	-11%
CCOC(=O)CNC(=O)CSc1nc(-c2ccc(OC)cc2)ns1	40µM*	-1	-1%	-3%	1%
CN(C)/N=C/C=C1\CC/C(=C\c2ccc(Br)cc2)C1=O	-8%	0	-3%	0.89µM*	u
CCc1nn(CC(=O)NCc2ccco2)c(=O)c2cc3c(OC)cccc3n12	x	x	-4%	-4%	-8%
CC(C)C[C@H](NC(=O)c1[nH]cnc1C(=O)Nc1ccc(Cl)cc1)C(=O)OC(C)(C)C	25%	-7	11µM*	18%	-26%
CC1=NOC(=O)/C1=C\c1ccc(-c2ccccc2Br)o1	56µM*	-3	-11%	u	-30%
O=C(COc1cccc(C(F)(F)F)c1)N1CCN(c2ccc(O)cc2)CC1	28µM*	-8	7%	u	-23%
COc1ccc2c3c(cccc13)N(C)N=C2C	-15%	-5	u	7.1µM*	u
CN(C)/N=C/c1ccc([N+](=O)[O-])cc1[N+](=O)[O-]	56µM*	-6	-2%	u	-19%
O=Cc1ccc(N2CCCC2)o1	21%	0	4%	-3%	-3%
NC(=S)n1[nH]c(-c2ccc([N+](=O)[O-])cc2)c(N=Nc2ccc(Cl)cc2)c1=O	-18%	-1	9%	4µM*	u
CC1=NN(c2nc(-c3ccc(Cl)cc3)cs2)C(=O)C1	5%	12	-1%	11µM*	u

Compound activity deposited in PubChem BioAssay by National Center for Advancing Translational Sciences (NCATS).
